Results published in ChEMBL document CHEMBL1961873, “Compounds: GSK PKIS; Assays: Nanosyn kinase panel” (2012).

Key:
[1] = molecular target: T1, Inhibitor of nuclear factor kappa-B kinase subunit epsilon (Homo sapiens) (UniProt Q14164); details: at 1 µM;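 further: reported values are averaged percent inhibition figures against human IKKε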
T1 sequence (whole entry): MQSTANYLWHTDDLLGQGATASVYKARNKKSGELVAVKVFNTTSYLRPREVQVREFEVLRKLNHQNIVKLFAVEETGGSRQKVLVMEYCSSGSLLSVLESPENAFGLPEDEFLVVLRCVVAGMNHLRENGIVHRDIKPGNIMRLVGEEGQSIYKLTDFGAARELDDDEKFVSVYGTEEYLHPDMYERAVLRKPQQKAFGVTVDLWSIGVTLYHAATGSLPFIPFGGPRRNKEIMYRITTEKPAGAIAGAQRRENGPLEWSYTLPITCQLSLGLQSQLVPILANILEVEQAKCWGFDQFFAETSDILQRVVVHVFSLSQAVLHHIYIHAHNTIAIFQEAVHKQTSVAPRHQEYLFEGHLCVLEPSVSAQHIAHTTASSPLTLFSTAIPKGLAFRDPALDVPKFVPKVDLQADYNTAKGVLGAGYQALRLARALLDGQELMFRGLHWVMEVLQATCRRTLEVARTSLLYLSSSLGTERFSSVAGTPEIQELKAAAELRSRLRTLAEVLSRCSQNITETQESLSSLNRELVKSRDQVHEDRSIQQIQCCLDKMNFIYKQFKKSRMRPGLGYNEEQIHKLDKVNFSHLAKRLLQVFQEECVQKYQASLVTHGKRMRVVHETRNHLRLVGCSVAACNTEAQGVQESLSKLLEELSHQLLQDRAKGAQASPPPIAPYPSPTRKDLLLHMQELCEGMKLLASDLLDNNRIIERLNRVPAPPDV

[2] = molecular target: T2, Serine/threonine-protein kinase Nek1 (Homo sapiens) (UniProt Q96PY6); details: at 0.1 µM
T2 sequence (whole entry): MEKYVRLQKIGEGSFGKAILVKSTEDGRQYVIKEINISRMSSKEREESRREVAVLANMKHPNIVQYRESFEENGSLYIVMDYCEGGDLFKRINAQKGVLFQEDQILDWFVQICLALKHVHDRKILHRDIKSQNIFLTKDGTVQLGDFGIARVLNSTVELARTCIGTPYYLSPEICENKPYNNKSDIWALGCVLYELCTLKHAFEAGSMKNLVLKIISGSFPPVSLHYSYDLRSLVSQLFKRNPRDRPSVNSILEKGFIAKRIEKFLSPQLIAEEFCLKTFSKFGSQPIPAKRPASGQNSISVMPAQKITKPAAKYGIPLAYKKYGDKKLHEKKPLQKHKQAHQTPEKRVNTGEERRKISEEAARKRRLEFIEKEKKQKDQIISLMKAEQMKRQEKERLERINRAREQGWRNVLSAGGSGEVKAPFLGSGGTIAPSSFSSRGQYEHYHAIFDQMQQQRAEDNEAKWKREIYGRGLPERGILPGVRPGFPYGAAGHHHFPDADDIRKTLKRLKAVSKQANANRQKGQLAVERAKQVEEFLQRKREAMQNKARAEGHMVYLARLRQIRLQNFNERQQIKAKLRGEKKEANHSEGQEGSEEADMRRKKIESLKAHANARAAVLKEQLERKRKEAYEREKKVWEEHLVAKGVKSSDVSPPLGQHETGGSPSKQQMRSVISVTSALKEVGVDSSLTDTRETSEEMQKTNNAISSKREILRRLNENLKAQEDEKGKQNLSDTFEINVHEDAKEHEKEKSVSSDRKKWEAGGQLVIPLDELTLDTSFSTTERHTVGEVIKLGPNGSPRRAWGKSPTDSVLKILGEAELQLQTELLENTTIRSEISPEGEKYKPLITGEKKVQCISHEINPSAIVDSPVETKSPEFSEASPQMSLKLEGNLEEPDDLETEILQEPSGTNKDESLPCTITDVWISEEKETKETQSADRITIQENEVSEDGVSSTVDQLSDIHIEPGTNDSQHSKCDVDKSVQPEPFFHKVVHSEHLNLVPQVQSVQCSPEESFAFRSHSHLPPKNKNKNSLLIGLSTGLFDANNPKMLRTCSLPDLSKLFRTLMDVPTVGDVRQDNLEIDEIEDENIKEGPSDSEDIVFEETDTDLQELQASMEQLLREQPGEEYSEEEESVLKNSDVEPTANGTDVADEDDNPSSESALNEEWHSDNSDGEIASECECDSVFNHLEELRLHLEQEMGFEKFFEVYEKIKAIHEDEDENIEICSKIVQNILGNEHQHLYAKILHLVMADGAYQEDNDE

[3] = molecular target: T2, Serine/threonine-protein kinase Nek1 (Homo sapiens); details: at 1 µM
[4] = molecular target: T3, Serine/threonine-protein kinase Nek2 (Homo sapiens) (UniProt P51955); details: at 0.1 µM
T3 sequence (whole entry): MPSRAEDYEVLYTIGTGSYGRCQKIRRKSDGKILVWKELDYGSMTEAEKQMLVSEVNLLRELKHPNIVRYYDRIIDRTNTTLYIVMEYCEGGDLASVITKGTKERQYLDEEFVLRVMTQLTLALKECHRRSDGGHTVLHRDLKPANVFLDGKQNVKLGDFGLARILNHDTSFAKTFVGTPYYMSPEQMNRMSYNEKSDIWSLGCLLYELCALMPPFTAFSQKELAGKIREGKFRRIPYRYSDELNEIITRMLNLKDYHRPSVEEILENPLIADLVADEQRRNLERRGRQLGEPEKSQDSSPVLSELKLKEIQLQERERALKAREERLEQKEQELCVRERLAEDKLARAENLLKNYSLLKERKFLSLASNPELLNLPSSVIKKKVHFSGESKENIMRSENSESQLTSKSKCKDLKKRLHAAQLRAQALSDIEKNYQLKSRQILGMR

[5] = molecular target: T3, Serine/threonine-protein kinase Nek2 (Homo sapiens); details: at 1 µM
[6] = molecular target: Serine/threonine-protein kinase Nek6 (Homo sapiens) (UniProt Q9HC98); details: at 0.1 µM
[7] = molecular target: Serine/threonine-protein kinase Nek6 (Homo sapiens) (UniProt Q9HC98); details: at 1 µM
[8] = molecular target: Serine/threonine-protein kinase Nek7 (Homo sapiens) (UniProt Q8TDX7); details: at 0.1 µM
[9] = molecular target: Serine/threonine-protein kinase Nek7 (Homo sapiens) (UniProt Q8TDX7); details: at 1 µM
[10] = molecular target: T4, Serine/threonine-protein kinase Nek9 (Homo sapiens) (UniProt Q8TD19); details: at 0.1 µM
T4 sequence (whole entry): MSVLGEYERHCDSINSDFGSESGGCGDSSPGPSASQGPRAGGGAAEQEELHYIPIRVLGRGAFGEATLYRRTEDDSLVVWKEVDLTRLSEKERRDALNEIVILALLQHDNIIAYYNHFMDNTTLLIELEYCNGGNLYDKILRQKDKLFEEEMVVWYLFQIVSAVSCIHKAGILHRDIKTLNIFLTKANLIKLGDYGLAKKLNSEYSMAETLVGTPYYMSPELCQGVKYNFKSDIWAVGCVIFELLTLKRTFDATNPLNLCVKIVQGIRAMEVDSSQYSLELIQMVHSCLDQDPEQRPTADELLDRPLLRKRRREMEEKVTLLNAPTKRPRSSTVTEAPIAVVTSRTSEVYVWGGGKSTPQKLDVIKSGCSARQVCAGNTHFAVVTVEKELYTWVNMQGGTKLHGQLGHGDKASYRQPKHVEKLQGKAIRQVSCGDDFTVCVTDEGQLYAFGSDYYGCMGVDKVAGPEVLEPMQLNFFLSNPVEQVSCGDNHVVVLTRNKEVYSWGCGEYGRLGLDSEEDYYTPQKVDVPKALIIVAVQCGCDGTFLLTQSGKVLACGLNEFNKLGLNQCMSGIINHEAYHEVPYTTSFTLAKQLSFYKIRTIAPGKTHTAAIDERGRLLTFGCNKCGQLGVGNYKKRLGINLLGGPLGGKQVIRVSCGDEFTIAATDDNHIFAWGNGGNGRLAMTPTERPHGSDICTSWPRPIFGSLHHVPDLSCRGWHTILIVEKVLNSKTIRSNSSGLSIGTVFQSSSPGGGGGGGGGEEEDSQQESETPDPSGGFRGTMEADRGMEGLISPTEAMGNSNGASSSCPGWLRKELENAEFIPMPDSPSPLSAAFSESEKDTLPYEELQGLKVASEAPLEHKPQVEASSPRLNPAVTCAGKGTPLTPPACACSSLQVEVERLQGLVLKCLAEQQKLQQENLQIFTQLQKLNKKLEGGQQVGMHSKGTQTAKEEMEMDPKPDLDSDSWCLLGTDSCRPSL

[11] = molecular target: T4, Serine/threonine-protein kinase Nek9 (Homo sapiens); details: at 1 µM
[12] = molecular target: Serine/threonine-protein kinase PLK1 (Homo sapiens) (UniProt P53350); details: at 0.1 µM
[13] = molecular target: Serine/threonine-protein kinase PLK1 (Homo sapiens) (UniProt P53350); details: at 1 µM
[14] = molecular target: T5, Dual specificity protein kinase TTK (Homo sapiens) (UniProt P33981); details: at 0.1 µM
T5 sequence (whole entry): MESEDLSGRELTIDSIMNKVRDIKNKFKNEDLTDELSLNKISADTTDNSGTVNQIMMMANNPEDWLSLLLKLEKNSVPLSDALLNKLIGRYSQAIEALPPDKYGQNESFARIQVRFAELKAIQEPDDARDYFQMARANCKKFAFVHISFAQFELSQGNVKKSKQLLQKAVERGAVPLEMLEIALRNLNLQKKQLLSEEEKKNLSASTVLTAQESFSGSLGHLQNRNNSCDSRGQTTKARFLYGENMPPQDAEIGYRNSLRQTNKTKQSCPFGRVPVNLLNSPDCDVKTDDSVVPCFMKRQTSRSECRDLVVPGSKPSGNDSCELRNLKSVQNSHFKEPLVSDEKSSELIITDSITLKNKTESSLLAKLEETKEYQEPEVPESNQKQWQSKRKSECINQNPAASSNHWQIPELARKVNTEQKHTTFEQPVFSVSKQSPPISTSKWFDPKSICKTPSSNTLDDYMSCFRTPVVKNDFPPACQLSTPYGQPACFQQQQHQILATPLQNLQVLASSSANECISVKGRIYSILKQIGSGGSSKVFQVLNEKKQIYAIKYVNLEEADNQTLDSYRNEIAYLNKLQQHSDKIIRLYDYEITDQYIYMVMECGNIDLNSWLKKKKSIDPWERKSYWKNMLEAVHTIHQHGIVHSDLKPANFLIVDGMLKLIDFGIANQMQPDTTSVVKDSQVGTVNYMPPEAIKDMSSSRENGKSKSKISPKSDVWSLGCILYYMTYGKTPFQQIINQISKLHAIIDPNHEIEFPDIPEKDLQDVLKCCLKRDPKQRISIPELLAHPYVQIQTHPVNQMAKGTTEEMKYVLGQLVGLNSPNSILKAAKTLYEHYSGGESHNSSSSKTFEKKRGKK

[15] = test system: T6, Receptor-type tyrosine-protein kinase FLT3 (Homo sapiens), P36888 [D835Y]; details: at 1 µM
T6 sequence (whole entry): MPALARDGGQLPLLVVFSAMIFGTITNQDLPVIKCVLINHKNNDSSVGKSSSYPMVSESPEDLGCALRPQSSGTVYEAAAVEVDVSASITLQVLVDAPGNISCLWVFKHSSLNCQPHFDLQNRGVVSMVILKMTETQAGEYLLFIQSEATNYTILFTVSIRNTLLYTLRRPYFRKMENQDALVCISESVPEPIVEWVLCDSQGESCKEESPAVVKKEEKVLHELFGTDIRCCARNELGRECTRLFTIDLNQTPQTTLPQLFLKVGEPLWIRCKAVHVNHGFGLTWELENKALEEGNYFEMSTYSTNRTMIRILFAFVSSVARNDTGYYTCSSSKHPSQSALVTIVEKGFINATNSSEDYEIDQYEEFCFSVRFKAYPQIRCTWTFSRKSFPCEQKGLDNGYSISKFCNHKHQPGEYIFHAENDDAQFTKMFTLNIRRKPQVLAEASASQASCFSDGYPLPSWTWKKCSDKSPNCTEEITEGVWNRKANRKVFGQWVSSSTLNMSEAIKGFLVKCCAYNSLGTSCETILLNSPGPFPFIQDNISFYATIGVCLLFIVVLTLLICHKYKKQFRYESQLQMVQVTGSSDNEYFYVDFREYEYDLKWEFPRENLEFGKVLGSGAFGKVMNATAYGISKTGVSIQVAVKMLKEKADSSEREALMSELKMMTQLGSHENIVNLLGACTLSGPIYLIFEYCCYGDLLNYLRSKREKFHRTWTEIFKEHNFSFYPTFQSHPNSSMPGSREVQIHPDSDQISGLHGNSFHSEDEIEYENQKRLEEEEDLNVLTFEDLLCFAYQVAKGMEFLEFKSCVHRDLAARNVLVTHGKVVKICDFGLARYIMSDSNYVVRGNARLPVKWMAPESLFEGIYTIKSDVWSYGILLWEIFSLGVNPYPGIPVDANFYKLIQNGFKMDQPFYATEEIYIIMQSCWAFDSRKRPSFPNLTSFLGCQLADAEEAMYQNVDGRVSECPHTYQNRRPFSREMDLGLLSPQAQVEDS

[16] = molecular target: Vascular endothelial growth factor receptor 3 (Homo sapiens) (UniProt P35916); details: at 0.1 µM
[17] = molecular target: Vascular endothelial growth factor receptor 3 (Homo sapiens) (UniProt P35916); details: at 1 µM
[18] = molecular target: Macrophage colony-stimulating factor 1 receptor (Homo sapiens) (UniProt P07333); details: at 0.1 µM
[19] = molecular target: Macrophage colony-stimulating factor 1 receptor (Homo sapiens) (UniProt P07333); details: at 1 µM
[20] = molecular target: Tyrosine-protein kinase Fyn (Homo sapiens) (UniProt P06241); details: at 0.1 µM
Tyrosine-protein kinase Fyn (Homo sapiens), sequence (P06241 2-537 limits assumed): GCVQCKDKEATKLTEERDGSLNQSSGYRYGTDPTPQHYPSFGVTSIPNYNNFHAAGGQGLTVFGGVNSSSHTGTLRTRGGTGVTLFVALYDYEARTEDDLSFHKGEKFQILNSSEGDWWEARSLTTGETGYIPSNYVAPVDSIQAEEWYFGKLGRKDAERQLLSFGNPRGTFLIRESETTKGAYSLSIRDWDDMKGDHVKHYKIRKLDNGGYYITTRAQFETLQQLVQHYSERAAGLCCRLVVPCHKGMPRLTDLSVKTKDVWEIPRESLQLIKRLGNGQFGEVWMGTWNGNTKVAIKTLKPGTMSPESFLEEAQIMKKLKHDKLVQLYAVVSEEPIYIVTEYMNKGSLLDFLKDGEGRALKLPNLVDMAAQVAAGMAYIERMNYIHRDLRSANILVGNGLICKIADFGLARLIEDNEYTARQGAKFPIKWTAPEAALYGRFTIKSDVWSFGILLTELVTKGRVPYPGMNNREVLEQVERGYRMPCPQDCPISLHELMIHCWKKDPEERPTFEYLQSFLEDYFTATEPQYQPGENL

Serine/threonine-protein kinase Nek6 (Homo sapiens), sequence (Q9HC98 whole entry): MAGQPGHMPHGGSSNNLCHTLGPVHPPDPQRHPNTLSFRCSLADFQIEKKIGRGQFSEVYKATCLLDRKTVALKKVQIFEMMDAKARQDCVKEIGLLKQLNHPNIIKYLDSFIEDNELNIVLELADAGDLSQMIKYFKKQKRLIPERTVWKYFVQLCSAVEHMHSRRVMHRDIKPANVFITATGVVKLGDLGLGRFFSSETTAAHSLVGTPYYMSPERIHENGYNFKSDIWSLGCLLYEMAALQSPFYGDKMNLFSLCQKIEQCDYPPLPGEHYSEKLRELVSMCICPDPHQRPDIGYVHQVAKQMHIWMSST
Vascular endothelial growth factor receptor 3 (Homo sapiens), sequence (P35916 whole entry): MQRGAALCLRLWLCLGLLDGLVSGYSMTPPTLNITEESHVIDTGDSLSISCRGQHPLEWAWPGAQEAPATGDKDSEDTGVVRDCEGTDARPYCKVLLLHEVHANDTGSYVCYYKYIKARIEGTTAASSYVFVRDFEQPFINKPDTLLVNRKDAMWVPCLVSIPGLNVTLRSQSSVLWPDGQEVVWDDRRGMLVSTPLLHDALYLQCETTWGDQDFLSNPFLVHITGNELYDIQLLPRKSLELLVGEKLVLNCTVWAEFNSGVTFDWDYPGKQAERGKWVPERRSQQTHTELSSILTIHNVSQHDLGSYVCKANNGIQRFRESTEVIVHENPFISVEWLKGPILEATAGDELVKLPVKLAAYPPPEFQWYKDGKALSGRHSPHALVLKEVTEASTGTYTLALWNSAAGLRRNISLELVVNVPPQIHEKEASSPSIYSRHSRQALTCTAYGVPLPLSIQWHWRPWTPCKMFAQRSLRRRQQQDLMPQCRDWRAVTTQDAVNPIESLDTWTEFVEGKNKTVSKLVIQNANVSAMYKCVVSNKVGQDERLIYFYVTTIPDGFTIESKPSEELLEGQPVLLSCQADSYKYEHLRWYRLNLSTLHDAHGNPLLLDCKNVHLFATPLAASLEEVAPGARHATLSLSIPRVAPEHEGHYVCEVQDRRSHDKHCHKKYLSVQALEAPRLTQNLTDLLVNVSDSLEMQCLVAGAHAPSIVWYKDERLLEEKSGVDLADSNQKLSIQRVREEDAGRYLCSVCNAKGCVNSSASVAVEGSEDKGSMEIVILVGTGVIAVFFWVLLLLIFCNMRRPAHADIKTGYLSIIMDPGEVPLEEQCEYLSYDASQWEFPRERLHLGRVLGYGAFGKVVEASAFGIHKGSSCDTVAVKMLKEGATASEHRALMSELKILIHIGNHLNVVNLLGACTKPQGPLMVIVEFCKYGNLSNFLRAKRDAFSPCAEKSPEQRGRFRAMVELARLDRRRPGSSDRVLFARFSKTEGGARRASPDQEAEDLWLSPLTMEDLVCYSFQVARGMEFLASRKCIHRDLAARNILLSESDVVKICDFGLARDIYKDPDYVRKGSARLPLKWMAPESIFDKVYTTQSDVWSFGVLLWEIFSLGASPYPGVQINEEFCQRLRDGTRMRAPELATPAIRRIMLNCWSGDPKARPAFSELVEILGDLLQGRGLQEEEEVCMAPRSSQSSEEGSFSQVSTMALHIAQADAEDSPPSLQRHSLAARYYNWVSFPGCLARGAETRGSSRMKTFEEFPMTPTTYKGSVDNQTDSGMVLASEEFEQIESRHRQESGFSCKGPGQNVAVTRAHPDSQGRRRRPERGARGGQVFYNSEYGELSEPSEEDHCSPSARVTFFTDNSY
Serine/threonine-protein kinase PLK1 (Homo sapiens), sequence (P53350 whole entry): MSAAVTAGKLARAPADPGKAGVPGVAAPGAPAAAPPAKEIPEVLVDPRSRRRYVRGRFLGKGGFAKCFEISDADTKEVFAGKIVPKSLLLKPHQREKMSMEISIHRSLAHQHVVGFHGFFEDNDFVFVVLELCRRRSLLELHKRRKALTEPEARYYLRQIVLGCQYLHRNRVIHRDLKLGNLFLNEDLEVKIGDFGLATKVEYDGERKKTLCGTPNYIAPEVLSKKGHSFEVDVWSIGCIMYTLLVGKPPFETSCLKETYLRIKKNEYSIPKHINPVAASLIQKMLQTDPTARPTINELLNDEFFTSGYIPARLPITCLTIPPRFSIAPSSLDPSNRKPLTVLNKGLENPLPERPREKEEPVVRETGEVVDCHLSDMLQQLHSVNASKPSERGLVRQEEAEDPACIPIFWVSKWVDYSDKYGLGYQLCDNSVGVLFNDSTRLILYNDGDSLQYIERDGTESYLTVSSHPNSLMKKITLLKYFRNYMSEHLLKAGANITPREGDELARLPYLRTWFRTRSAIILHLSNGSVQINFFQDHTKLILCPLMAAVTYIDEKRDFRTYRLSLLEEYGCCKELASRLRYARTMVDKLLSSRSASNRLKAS
Serine/threonine-protein kinase Nek7 (Homo sapiens), sequence (Q8TDX7 whole entry, looked up): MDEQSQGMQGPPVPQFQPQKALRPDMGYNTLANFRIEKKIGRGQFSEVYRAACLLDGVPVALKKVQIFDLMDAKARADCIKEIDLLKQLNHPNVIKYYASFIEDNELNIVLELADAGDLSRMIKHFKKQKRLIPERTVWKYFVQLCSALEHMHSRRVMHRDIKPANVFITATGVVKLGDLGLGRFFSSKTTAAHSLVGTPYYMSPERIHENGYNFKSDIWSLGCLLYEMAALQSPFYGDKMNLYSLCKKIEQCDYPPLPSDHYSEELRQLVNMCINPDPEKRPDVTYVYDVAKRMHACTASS
Macrophage colony-stimulating factor 1 receptor (Homo sapiens), sequence (P07333 whole entry): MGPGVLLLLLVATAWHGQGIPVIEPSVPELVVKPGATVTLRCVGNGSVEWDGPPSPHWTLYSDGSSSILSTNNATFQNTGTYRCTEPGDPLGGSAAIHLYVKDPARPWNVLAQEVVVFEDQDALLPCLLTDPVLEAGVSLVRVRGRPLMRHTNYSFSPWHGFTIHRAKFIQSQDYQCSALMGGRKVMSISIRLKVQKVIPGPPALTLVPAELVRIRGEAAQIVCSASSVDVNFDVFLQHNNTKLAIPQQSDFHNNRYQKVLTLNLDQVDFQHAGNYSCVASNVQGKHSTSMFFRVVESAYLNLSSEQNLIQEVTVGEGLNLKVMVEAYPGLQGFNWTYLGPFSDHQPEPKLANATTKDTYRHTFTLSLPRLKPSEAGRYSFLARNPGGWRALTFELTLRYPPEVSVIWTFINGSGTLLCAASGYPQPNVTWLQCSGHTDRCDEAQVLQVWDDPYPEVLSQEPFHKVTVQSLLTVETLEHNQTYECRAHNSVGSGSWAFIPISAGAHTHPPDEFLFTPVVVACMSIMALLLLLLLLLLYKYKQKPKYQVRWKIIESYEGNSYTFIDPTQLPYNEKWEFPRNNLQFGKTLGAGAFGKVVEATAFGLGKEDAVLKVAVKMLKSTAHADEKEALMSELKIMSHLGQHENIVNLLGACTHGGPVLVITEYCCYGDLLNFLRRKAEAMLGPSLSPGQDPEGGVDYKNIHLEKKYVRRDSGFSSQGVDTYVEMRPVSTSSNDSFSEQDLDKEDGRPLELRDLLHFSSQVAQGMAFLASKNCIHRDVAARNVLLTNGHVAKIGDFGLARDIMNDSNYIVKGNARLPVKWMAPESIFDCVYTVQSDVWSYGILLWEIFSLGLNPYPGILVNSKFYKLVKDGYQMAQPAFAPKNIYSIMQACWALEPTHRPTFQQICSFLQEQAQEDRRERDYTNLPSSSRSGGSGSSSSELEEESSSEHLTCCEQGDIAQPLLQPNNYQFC

SMILES	inhibition [1] [%]	inhibition [2] [%]	inhibition [3] [%]	inhibition [4] [%]	inhibition [5] [%]	inhibition [6] [%]	inhibition [7] [%]	inhibition [8] [%]	inhibition [9] [%]	inhibition [10] [%]	inhibition [11] [%]	inhibition [12] [%]	inhibition [13] [%]	inhibition [14] [%]	inhibition [15] [%]	inhibition [16] [%]	inhibition [17] [%]	inhibition [18] [%]	inhibition [19] [%]	inhibition [20] [%]
CC(C)(CO)CNC(=O)c1ccc2c(c1)/C(=N/Nc1ccc(S(N)(=O)=O)cc1)C(=O)N2	59.7	0.37	1.29	0.26	0.85	1.63	0.2	-1.3	2.36	2.95	8.02	1.21	0.88	61.5	45.6	4.05	44.3	-6.57	3.69	10.9
CCn1cc(-c2ccnc3[nH]ccc23)c(-c2cccc(NC(=O)Nc3ccc(OCc4ccccc4)cc3)c2)n1	3.46	1.35	0.82	0.4	-1.01	-0.55	-0.07	-1.04	-5.21	3.07	1.16	-0.45	-0.98	7.9	0.68	-0.45	-0.67	-7.9	0.27	0.67
Clc1ccc(-c2nn3ncccc3c2-c2ccnc(Nc3ccccc3)n2)cc1	-3.51	1.79	1.38	2.53	1.79	2.55	2.29	2.07	1.34	5.9	-3.71	-9.28	3.17	3.63	-0.74	4.99	16.2	4.3	32.3	9.12
